Like-named read-outs stand apart in the source and are kept apart here. In all, about 13,000 compounds went through this assay and about 3,200 (25%) showed an effect of 50% or more. This is one part of the list.
System: P. falciparum stage V gametocytes
Parameters: BacTiter-Glo ATP luminescence viability of purified stage V gametocytes in 384-well plates, per cent inhibition versus DMSO
Details: 48 h, 5 µM, inhibitor

| Compound | % Inhibition | % Inhibition (% Inhibition) |
| --- | --- | --- |
| CC(=O)N(C)c1cccc(CNc2cc(C)nc(Nc3ccc(C)cc3)n2)c1 [TCMDC-134005] | 7.958% | – |
| Cc1c(CC(=O)NCCC2CCN(CCCCCNC(=O)/C=C/c3ccc(Cl)c(Cl)c3)CC2)sc2ccc(Cl)cc12 [TCMDC-140008] | 19.89% | – |
| CCN(CC)CCN(Cc1ccc(-c2ccc(Cl)cc2)cc1)C(=O)Cn1c(CCc2cccc(F)c2F)nc(=O)c2ccccc21 [TCMDC-141054] | 39.4% | – |
| O=C(CC(c1ccccc1)c1ccccc1O)N1CCOCC1 (stereo not drawn) [TCMDC-125747] | -30.1% | – |
| CCOc1cc(Cc2cnc(N)nc2N)cc(Br)c1OC [TCMDC-137721] | -8.107% | – |
| Cc1cc(NC(=O)Nc2ccc(C(C)C)cc2)c2ccccc2n1 [TCMDC-139826] | 6.688% | – |
| CC(=O)N(C)/N=C/[C@H](CCc1ccccc1)NC(=O)[C@H](CC(C)C)NC(=O)c1cccc(OCCN2CCOCC2)c1 [TCMDC-135821] | 14.53% | – |
| O=C(/C=C/c1ccc(Cl)cc1)Nc1ccc2nc(CN3CCCC3)ccc2c1 [TCMDC-135629] | -22.56% | – |
| Nc1nccc2ccc(-c3ccnc(NCc4cccnc4)n3)cc12 [TCMDC-136735] | -3.627% | – |
| CCC(Cc1ccccc1)c1cc(O)c(Cc2ccc(-c3ccccc3)cc2)c(=O)o1 (stereo not drawn) [TCMDC-140730] | -3.123% | – |
| CCOC(=O)c1ccc(NC(=O)Nc2cccc(-c3cccc(-c4nc5ccc(F)cc5[nH]4)c3)c2)cc1 [TCMDC-133268] | -1.066% | – |
| O=C(NCCCN1CCOCC1)c1cccc(Nc2nccc(Nc3ccc(Oc4ccccc4)cc3)n2)c1 [TCMDC-138604] | 68.84% | – |
| Cc1[nH]c(C)c(-c2ccc(Oc3ccc(Cl)cc3Cl)cc2)c(=O)c1Br [TCMDC-137533] | 62.65% | – |
| CCCCOc1ccc(C(=O)C(CCC(CNC(C)(C)C)C(=O)c2ccc(OCCCC)cc2)CNC(C)(C)C)cc1 (stereo not drawn) [TCMDC-124120] | 110.6% | – |
| CC1=C(C(=O)OC(C)C)C(c2ccccc2Cl)C2=C(CC(c3ccccc3)CC2=O)N1 (stereo not drawn) [TCMDC-125608] | 34.25% | – |
| O=C(/C=C/c1ccc([N+](=O)[O-])cc1)N1CCC(NS(=O)(=O)c2ccc(F)cc2)CC1 [TCMDC-139441] | 26.45% | – |
| CN1CCC(N(Cc2ccc(-c3ccc(Cl)cc3)cc2)C(=O)Cn2c(CCc3cccc(F)c3F)cc(=O)c3ccccc32)CC1 [TCMDC-141357] | 111.3% | – |
| O=C(CCc1ccc(Cl)cc1Cl)NC1CCC(CN2CCC(c3c[nH]c4ccccc34)CC2)CC1 (stereo not drawn) [TCMDC-140262] | – | -48.76% |
| CCOc1cc(CC)ccc1C1CCN(CCN2CCC(NC(=O)c3ccc(-c4ccc(C(C)=O)cc4)cc3)CC2)CC1 [TCMDC-138882] | -11.21% | – |
| COc1ccc(CN2CCC(CNCCc3c(Cl)cccc3Cl)CC2)cc1 [TCMDC-141345] | 89.6% | – |
| O=C(/C=C/C=C/c1ccccc1)NC1CCC(CN2CCC(c3c[nH]c4ccccc34)CC2)CC1 (stereo not drawn) [TCMDC-139708] | 100.6% | – |
| CN1CCN(CC(=O)Nc2ccc(-c3csc(-c4nc5ccccc5[nH]4)c3)cc2)CC1 [TCMDC-132392] | -27.46% | – |
| COc1ccc(NC(=O)CCNc2cc(C)nc(NCc3ccccc3C)n2)cc1 [TCMDC-134899] | 34.68% | – |

| Compound | % Inhibition | % Inhibition (% Inhibition) |
| --- | --- | --- |
| COc1cc(NC(=O)c2sc(-c3ccc(Cl)cc3)cc2NC(=O)N2CCCC2)ccc1OCCN1CCCC1 [TCMDC-135404] | 71.79% | – |
| COc1cc2nc(-c3ccccc3)nc(N3CCN(CC(=O)N4CCCC4)CC3)c2cc1OC [TCMDC-125097] | -15.61% | – |
| Cc1nnc2c(NC(=O)NC3CCCC3)cc3cc(-c4ccc(CN5CCN(C)CC5)cc4)ccc3n12 [TCMDC-136717] | 93.03% | – |
| N#Cc1cccc(C(=O)Nc2ccc(-c3ccc(CN4CCCC4)cc3)cc2)c1 [TCMDC-132596] | 64.33% | – |
| CC(CN1CCN(C)CC1)C(=O)Nc1ccc(-c2ccc(-c3nc4ccccc4[nH]3)cc2)cc1 (stereo not drawn) [TCMDC-137148] | 72.16% | – |
| COc1ccc(-n2nc(C(=O)NCCC3=CCCCC3)c3ccccc3c2=O)cc1 [TCMDC-123609] | 10.78% | – |
| CN1CC[C@@H](Oc2cc(NC(=O)Nc3ccccc3Br)ccc2Cl)C1 [TCMDC-136144] | 79.19% | – |
| Cc1cc(Nc2ccc(Cl)c(Cl)c2)n2nc(C)nc2n1 [TCMDC-124417] | -6.756% | – |
| O=C(Nc1cccc(-c2nn3ccccc3c2-c2ccnc(Nc3cccc(F)c3)n2)c1)c1c(F)ccc(F)c1F [TCMDC-135844] | -56.6% | – |
| O=C(Nc1ccc(OC2CCN(Cc3ccccc3)C2)c(Cl)c1)c1ccc(F)cc1 (stereo not drawn) [TCMDC-133972] | 8.518% | – |
| Cc1cc(N2CCCCC2)nc2ccc(NC(=O)c3cccc([N+](=O)[O-])c3)cc12 [TCMDC-124423] | 6.095% | – |
| Cn1cnc(CCNC(=O)c2ccc(-c3ccc(-c4nc5cc(F)ccc5[nH]4)cc3)cc2)c1 [TCMDC-132491] | 5.885% | – |
| CC[C@H]1CN2CC[C@@H]1C[C@H]2[C@H](O)c1ccnc2ccc(OC)cc12 [TCMDC-142003] | 82.89% | – |
| Cc1cc(NC(=O)Nc2cccc(C#N)c2)c2ccccc2n1 [TCMDC-138953] | 4.681% | – |
| Cc1ccc(C)c(Cn2c(N3CCC(C(=O)NCc4cccs4)CC3)nc3ccccc32)c1 [TCMDC-124399] | -1.754% | – |
| Cc1ccc(O)cc1Nc1ccnc2cc(-c3csc(CN4CCN(C)CC4)n3)ccc12 [TCMDC-138459] | 29.46% | – |
| Cn1ncc2ccc(Nc3nccc(-c4ccc5c(c4)c(N)nn5C)n3)cc21 [TCMDC-137049] | 80.69% | – |
| CCc1ccc(C2CCN(CCCCNC(=O)c3ccc(-c4ccc(Cl)cc4)cc3)CC2)c(O)c1 [TCMDC-138548] | 18.22% | – |
| COc1cc(C=Cc2ccc3ccccc3n2)cc(Br)c1OCC(=O)N(C)C [TCMDC-124818] | 44.47% | – |
| Cc1ccc(CNc2cc(C(F)(F)F)nc(-c3ccc(S(C)(=O)=O)cc3)n2)cc1 [TCMDC-138598] | 20.79% | – |
| COc1ccc2nc(C)cc(NN=Cc3ccc([N+](=O)[O-])o3)c2c1 [TCMDC-142036] | 11.78% | – |
| COc1ccccc1Cc1nc2ccccc2nc1SCC(=O)Nc1cccc(C(F)(F)F)c1 [TCMDC-123879] | 0.3581% | – |
| O=C(CCc1ccc(Cl)cc1Cl)NC1CCC(CN2CCC(c3c[nH]c4ccccc34)CC2)CC1 (stereo not drawn) [TCMDC-140296] | – | -15.31% |

| Compound | % Inhibition | % Inhibition (% Inhibition) |
| --- | --- | --- |
| Nc1ccc(-c2nc3ccc(Cc4ccc5nc(-c6ccc(N)cc6)[nH]c5c4)cc3[nH]2)cc1 [TCMDC-123486] | 52.65% | – |
| O=C(NCc1ccc(Cl)cc1)c1ccc(C(=O)NCC2CCCN2CC2CCCCC2)cc1 (stereo not drawn) [TCMDC-136754] | -3.385% | – |
| COc1cc2c(cc1C(F)(F)F)N(C(=O)Nc1cc(F)cc(-c3cncnc3)c1)CC2 [TCMDC-139039] | -11.26% | – |
| COCCNCc1cccc(-c2ccc3c(Nc4ccc(F)cc4Cl)ccnc3c2)c1 [TCMDC-138415] | 42.47% | – |
| COc1ccc(-c2ccc(NC(=O)c3ccc(C#N)cc3)cc2)cc1CN1CCN(C)CC1 [TCMDC-133336] | -18.08% | – |
| C=CCNS(=O)(=O)c1ccc(NC(=O)C(C)Oc2ccc([N+](=O)[O-])cc2)cc1 (stereo not drawn) [TCMDC-125123] | 69.95% | – |
| CCCCC(=O)N(CCOC)Cc1ccc(-c2ccc(CNCCC)cn2)cc1 [TCMDC-141536] | 72.35% | – |
| Cc1cc(C)cc(OCC(O)CN(Cc2cc(Cl)cc(Cl)c2)C(=O)Nc2ccccc2Cl)c1 (stereo not drawn) [TCMDC-141476] | 13.96% | – |
| Cc1cc(NC(=O)NCCN2CCC(NC(=O)c3ccc(F)cc3)CC2)c2ccccc2n1 [TCMDC-136173] | 91.01% | – |
| COc1ccc(CNCCCCCCCNCc2ccc(Cl)c(Cl)c2)cc1Cl [TCMDC-140366] | 13.21% | – |
| Cc1cc(N[C@@H](CC(C)C)C(=O)NCCc2ccccc2)nc(NCC2CCCCC2)n1 [TCMDC-134920] | -75.82% | – |
| O=C(NCCc1ccccc1)[C@H](Cc1ccccc1)Nc1ccnc(NCC2CCCCC2)n1 [TCMDC-134711] | 29.07% | – |
| COc1ccc(NC(=O)Nc2cc(C)nc3ccccc23)cc1Cl [TCMDC-139820] | -57.55% | – |
| Cc1nc2ccc(Nc3nccc(-c4c(-c5cccc(NC(=O)c6c(F)cccc6F)c5)nn5ccccc45)n3)cc2nc1C [TCMDC-135906] | -53.2% | – |
| CC(C)(CNCc1cc(Cl)cc(Cl)c1)c1nc(-c2ccc(Cl)c(O)c2)c(-c2ccnc(N)n2)[nH]1 [TCMDC-141164] | -8.339% | – |
| Cc1cccc2[nH]c(-c3cccc(-c4ccc(NC(=O)c5ccc(=O)[nH]n5)cc4)c3)nc12 [TCMDC-137034] | -23.81% | – |
| CS(=O)(=O)c1ccc2nc(NC(=O)c3csnn3)sc2c1 [TCMDC-125074] | 49.99% | – |
| Nc1nc(N)c2c(CCc3ccc(Cl)c(Cl)c3)cccc2n1 [TCMDC-141976] | -2.303% | – |
| COc1ccc(-c2cccc(NC(=O)c3ccc(Cl)cc3)c2)cc1CN1CCC(O)CC1 [TCMDC-132606] | -74.32% | – |
| COc1ccc2ccccc2c1CCCCN1CCN(CC(c2ccc(F)cc2)N2CCN(C(C)C)CC2)CC1 (stereo not drawn) [TCMDC-134847] | 46.9% | – |
| Cc1cc(NCCC(=O)NCCOc2ccccc2)nc(NCc2ccccc2C)n1 [TCMDC-134900] | 9.691% | – |
| O=C(Nc1ccc(-c2ccc(-c3nc4cc(C(F)(F)F)ccc4[nH]3)s2)cc1)c1c[nH]cn1 [TCMDC-136933] | 1.444% | – |
| CC(=O)N1N=C(c2ccc(F)cc2)Sc2c1nc(-c1ccccc1)n2C(C)=O [TCMDC-125192] | 62.08% | – |

From publication PMC4552634, “A New Set of Chemical Starting Points with Plasmodium falciparum Transmission-Blocking Potential for Antimalarial Drug Discovery” (PLoS ONE, 2015)
